# From PubChem BioAssay (NCATS)
# Values joined by “and” are separate entries in the source; they are usually repeats but may differ in a detail not shown here. Equal entries are not always repeated. Values without a mark were called inactive. Results filed as inconclusive are left out. The list shows a part of the results. Entries that show only a call come without a potency. Active and inactive are the calls of the source. Unless noted, calls follow the shape of the dose curve; as a rule, active = well fitted curve in the direction sought with a large enough effect; inconclusive = small, poorly fitted or top-dose-only effect, or another doubt; inactive = no such curve, though single readings can be large; an effect the other way counts as inactive or inconclusive.
# Columns and labels:
# [1] = target: Luciferin 4-monooxygenase (Photinus pyralis) (UniProt P08659); assay: Biochemical firefly luciferase enzyme assay for NPC (AID 624030);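 also: purified P. pyralis luciferase at 10 nM with luciferin and ATP substrate; series mostly up to about 59 µM; nearly all actives have a fitted effect of over 70% in size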
# Outline: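 Direct inhibition of firefly luciferase enzyme (10 nM final, 50 mM Tris Acetate) assessed by luminescence within 5 minutes. Percent activity scaled between DMSO and PTC124 positive control, with concentration-effect curves classified by fit quality and response.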
# [2] = target: Cytochrome P450 2C9 (Homo sapiens) (UniProt P11712); assay: qHTS Assay for Inhibitors and Substrates of Cytochrome P450 2C9 (AID 883); also: nearly all actives have a fitted effect of over 60% in size
# Outline: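 Luminescent read-out of deoxyluciferin hydroxylation, normalized to 57uM sulphaphenazole (AC100). Reaction: 10nM enzyme, 100uM Luciferin-H (equal to KM), 25mM KPO4, 10 min compound preincubation, then 60 min with NADPH regeneration, both at 37C.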
# [3] = target: Cytochrome P450 2C19 (Homo sapiens) (UniProt P33261); assay: qHTS Assay for Inhibitors and Substrates of Cytochrome P450 2C19 (AID 899); also: nearly all actives have a fitted effect of over 60% in size
# Outline: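 Luminescence readout of luciferin formed from 10uM Luciferin-H EGE (KM level) by 5 nM CYP2C19 in 50mM KPO4. 60 min NADPH-driven reaction at 37C after 10 min compound preincubation; data scaled to 57uM ketoconazole inhibition.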
# [4] = target: Tyrosyl-DNA phosphodiesterase 1 (Homo sapiens) (UniProt Q9NUW8); assay: Confirmation Assay for Inhibitors of Tyrosyl-DNA Phosphodiesterase (TDP1) (AID 489007); details: recombinant human TDP1 enzymatic activity, dose-response; also: potency is read from the fitted curve at half-maximal effect; nearly all actives have a fitted effect of over 40% in size
# Outline: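 Recombinant human Tdp1 (1 nM final), expressed in E. coli, preincubated 15 min with compound. Then 15 nM 5'-biotin/3'-phosphotyrosine-FITC DNA substrate added for 5 min at room temperature. AlphaScreen beads (10 ug/ml) added for 10 min; cleavage gives signal loss.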
# [5] = target: Cytochrome P450 3A4 (Homo sapiens) (UniProt P08684); assay: qHTS Assay for Activators of Cytochrome P450 3A4 (AID 885); also: nearly all actives have a fitted effect of over 65% in size; also: potency is read from the fitted curve at half-maximal effect
# Outline: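 Human CYP3A4 (20 nM) with Luciferin-PPXE at 25 uM (its KM) in 200 mM KPO4; 10 min compound preincubation, then NADPH regeneration and 60 min reaction at RT. Luciferin read by luminescence; normalized to 57 uM ketoconazole full inhibition.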
# [6] = target: Cytochrome P450 3A4 (Homo sapiens) (UniProt P08684); assay: qHTS Assay for Inhibitors and Substrates of Cytochrome P450 3A4 (AID 884); also: nearly all actives have a fitted effect of over 50% in size; also: potency is read from the fitted curve at half-maximal effect
# Outline: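 20 nM human CYP3A4 with 25 uM Luciferin-PPXE (at KM) in 200 mM KPO4, preincubated 10 min with compound; NADPH regeneration started a 60 min RT reaction. Luciferin detected by luminescence, normalized to 57 uM ketoconazole as full inhibition.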
# [7] = Confirmation and Secondary Assay for Modulators of Hemoglobin Beta Chain Splicing at IVS2 654 locus (AID 910);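 also: HeLa cells stably carrying EGFP split by mutant beta-globin IVS2-654 intron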
# Outline: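 Readout: per-well total peak green fluorescence (488 nm ex, 500–520 nm em) from objects 5–250 µm, reflecting correct splicing of an EGFP-654 reporter. Compounds were applied for 2 days at 37 °C to overnight-plated HeLa EGFP-654 cells; controls were DMSO and 500 nM IVS2-654 PNA.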
# [8] = Confirmation and Secondary Assay for Modulators of Hemoglobin Beta Chain Splicing at IVS2 705 locus (AID 930);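 also: HeLa cells stably expressing the EGFP-705 splicing reporter; GFP fluorescence per well restored by corrected splicing of the IVS2-705 intron in EGFP; series mostly up to about 46 µM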
# Outline: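 HeLa cells stably carrying EGFP interrupted by mutant beta-globin intron 2 (IVS2-705) treated 2 days at 37C with compound; 500 nM antisense PNA as control. Correct splicing read as total peak GFP intensity per well by laser-scanning cytometry.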
# [9] = target: Vitamin D3 receptor (Homo sapiens) (UniProt P11473); assay: qHTS for Inhibitors of the vitamin D receptor (VDR): Hit Validation in Primary Screen (AID 602199); details: VDR-coactivator inhibition assay, qHTS confirmation; also: potency is read from the fitted curve at half-maximal effect
# Outline: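 With 800 nM VDR and 5 uM LG19078 agonist present, compounds were incubated 2 h at ambient temperature with Alexa 647-labelled SRC2-3. Displacement was read as polarization at 620/688 nm.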
# [10] = target: Vitamin D3 receptor (Homo sapiens) (UniProt P11473); assay: qHTS for Inhibitors of the vitamin D receptor (VDR): Hit Validation using a Fluorescein Assay (AID 602200); details: VDR-coactivator binding, fluorescein fluorescence polarization; also: potency is read from the fitted curve at half-maximal effect
# Outline: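 Compounds added to VDR ligand-binding domain (1.5 uM) with agonist LG19078 (5 uM) and 5 nM SRC2-3 fluorescein peptide, final concentrations. After 2 h at ambient temperature, polarization of fluorescein emission (Ex 495 nm/Em 520 nm) measured.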
# [11] = target: Vitamin D3 receptor (Homo sapiens) (UniProt P11473); assay: qHTS for Inhibitors of the vitamin D receptor (VDR): Hit Validation using a Beta-Lactamase Assay (AID 602202)
# Outline: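 Beta-lactamase reporter read-out (447 nm emission of cleaved FRET substrate, 2 h) after 18 h compound exposure of HEK293 cells carrying a VDR-GAL4 fusion and UAS reporter, stimulated with LG190178.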
# [12] = target: DNA dC->dU-editing enzyme APOBEC-3G (Homo sapiens) (UniProt Q9HC16); assay: qHTS for inhibitors of Vif-A3G interactions: Validation (AID 588379)
# Outline: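 HeLa cells stably expressing Vif and A3G-eYFP, 700 cells/well, incubated overnight at 37 deg C, then exposed to compound overnight at 37 deg C. Inhibition of Vif-mediated degradation read as increased yellow fluorescence (Ex 488/Em 500-530) by laser-scanning cytometry.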
# [13] = target: Cytochrome P450 2C9 (Homo sapiens) (UniProt P11712); assay: Cytochrome P450 family 2 subfamily C member 9 (CYP2C9) small molecule antagonists: luciferase biochemical (cell-free) qHTS assay (AID 1645842; active = well fitted curve in the direction sought with a large enough effect in the repeat runs; an effect the other way counts as inactive or inconclusive; also: potency is read from the fitted curve at half-maximal effect; nearly all actives have a fitted effect of over 55% in size)
# Outline: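 Luminescence, after 20 min with luciferin detection reagent, reflected CYP2C9 turnover during a 1 h NADPH-driven reaction at 37C. Enzyme-substrate mix contained 0.4% bovine serum albumin and was preincubated with compound 10 min at room temperature.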
# [14] = target: Cytochrome P450 2D6 (Homo sapiens) (UniProt P10635); assay: qHTS Assay for Inhibitors and Substrates of Cytochrome P450 2D6 (AID 891);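 also: luciferin methyl ether substrate demethylated by CYP2D6 with NADPH regeneration; nearly all actives have a fitted effect of over 60% in size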
# Outline: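 Human CYP2D6 (5 nM) with 30 uM Luciferin-ME EGE (at Km) in 100 mM KPO4, compound preincubated 10 min, then NADPH regeneration system for 60 min at room temperature. Luciferin read by luminescence; normalized to 1.43 uM quinidine.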
# Luciferin 4-monooxygenase (Photinus pyralis), sequence (P08659 whole entry, looked up): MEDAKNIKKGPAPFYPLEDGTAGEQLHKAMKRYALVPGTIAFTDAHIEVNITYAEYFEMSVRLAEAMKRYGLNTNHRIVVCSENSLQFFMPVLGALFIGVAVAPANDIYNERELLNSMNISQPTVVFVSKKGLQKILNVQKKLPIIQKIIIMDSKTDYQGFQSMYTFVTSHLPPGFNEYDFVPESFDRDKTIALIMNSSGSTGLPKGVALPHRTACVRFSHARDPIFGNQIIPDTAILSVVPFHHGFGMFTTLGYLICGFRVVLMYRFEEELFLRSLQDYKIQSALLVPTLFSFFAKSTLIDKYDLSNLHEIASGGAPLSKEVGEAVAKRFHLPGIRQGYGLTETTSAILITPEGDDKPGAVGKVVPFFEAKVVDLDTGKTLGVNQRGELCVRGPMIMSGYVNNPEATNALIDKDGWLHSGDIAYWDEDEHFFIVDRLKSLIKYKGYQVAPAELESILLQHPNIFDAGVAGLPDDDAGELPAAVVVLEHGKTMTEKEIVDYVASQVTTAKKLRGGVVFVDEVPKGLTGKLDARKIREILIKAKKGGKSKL
# Cytochrome P450 2C9 (Homo sapiens), sequence (P11712 whole entry, looked up): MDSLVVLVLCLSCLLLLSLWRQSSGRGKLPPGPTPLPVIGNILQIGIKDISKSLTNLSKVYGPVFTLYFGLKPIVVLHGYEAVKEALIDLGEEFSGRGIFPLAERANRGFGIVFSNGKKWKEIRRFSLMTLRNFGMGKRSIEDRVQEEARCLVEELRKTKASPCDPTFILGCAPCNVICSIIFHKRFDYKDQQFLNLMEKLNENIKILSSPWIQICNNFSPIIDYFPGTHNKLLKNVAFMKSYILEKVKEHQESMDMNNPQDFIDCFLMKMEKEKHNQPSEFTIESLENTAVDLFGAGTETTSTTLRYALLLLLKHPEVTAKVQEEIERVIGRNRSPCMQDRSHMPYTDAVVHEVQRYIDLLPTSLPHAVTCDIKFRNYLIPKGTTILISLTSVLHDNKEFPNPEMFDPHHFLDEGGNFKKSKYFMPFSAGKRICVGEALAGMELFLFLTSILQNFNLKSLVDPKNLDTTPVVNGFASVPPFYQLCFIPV
# Tyrosyl-DNA phosphodiesterase 1 (Homo sapiens), sequence (Q9NUW8 whole entry, looked up): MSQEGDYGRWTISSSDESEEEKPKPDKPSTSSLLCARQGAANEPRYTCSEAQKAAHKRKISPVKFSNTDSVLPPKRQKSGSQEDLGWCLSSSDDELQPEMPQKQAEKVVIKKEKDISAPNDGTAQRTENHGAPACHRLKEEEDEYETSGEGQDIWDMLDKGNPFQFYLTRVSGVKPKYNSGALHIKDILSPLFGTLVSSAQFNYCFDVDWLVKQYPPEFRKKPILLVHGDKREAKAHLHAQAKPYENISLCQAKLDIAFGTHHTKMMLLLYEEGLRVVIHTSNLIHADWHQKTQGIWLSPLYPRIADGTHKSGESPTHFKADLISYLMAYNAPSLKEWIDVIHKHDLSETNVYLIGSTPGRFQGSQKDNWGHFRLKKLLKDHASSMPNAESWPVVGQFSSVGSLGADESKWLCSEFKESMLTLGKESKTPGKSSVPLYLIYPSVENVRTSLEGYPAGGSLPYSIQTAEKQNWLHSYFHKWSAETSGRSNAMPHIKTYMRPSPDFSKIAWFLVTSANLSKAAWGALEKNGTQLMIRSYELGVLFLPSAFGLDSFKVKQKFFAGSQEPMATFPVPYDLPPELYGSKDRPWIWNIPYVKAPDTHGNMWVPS
# Cytochrome P450 2C19 (Homo sapiens), sequence (P33261 whole entry, looked up): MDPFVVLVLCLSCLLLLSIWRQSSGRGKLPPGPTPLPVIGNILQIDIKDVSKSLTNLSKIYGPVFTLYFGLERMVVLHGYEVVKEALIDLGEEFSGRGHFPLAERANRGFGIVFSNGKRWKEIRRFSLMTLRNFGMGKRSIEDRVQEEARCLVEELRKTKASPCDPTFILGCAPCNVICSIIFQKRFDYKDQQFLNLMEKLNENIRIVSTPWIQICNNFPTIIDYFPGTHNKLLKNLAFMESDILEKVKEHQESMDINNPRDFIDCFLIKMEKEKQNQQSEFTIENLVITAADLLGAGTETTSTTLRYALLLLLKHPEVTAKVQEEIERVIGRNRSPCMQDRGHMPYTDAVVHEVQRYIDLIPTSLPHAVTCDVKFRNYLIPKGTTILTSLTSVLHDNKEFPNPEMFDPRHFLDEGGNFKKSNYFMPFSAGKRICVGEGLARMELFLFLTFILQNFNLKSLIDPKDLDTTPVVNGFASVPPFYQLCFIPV
# Cytochrome P450 3A4 (Homo sapiens), sequence (P08684 whole entry, looked up): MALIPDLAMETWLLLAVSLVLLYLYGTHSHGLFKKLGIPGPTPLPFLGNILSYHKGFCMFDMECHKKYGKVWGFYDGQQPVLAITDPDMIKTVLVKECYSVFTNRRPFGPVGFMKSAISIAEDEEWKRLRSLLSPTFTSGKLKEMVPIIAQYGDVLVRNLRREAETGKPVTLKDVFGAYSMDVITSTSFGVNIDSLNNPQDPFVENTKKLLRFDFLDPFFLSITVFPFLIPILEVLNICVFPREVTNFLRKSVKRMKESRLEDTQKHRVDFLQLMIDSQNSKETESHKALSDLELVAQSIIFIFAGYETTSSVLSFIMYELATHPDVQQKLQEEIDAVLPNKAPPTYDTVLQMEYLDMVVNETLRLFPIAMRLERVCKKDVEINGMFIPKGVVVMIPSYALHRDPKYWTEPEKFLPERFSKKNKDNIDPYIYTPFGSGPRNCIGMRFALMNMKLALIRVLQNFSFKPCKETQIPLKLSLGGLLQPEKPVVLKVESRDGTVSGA
# Vitamin D3 receptor (Homo sapiens), sequence (P11473 whole entry, looked up, the tested form may be a part): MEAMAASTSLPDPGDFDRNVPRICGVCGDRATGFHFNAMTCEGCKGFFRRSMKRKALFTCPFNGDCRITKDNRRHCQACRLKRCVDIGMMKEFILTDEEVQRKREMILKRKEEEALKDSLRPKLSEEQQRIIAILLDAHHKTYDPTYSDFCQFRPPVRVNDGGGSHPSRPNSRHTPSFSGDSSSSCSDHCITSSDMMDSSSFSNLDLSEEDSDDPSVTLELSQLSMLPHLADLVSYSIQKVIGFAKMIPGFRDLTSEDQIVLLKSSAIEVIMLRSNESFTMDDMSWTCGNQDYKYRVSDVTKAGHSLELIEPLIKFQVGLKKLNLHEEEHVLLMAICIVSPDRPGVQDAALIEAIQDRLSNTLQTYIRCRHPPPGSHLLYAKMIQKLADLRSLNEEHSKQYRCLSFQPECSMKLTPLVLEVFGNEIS
# DNA dC->dU-editing enzyme APOBEC-3G (Homo sapiens), sequence (Q9HC16 whole entry, looked up): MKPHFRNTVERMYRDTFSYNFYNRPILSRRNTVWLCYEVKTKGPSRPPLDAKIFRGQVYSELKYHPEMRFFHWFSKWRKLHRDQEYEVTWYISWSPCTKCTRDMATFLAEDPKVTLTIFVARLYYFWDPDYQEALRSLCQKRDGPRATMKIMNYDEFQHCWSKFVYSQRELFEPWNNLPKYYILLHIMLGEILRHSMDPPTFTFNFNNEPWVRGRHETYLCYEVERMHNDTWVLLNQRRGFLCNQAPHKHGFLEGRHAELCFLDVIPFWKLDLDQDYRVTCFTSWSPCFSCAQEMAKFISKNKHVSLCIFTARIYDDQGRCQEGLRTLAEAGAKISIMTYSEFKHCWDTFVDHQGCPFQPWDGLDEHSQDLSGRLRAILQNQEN
# Cytochrome P450 2D6 (Homo sapiens), sequence (P10635 whole entry, looked up): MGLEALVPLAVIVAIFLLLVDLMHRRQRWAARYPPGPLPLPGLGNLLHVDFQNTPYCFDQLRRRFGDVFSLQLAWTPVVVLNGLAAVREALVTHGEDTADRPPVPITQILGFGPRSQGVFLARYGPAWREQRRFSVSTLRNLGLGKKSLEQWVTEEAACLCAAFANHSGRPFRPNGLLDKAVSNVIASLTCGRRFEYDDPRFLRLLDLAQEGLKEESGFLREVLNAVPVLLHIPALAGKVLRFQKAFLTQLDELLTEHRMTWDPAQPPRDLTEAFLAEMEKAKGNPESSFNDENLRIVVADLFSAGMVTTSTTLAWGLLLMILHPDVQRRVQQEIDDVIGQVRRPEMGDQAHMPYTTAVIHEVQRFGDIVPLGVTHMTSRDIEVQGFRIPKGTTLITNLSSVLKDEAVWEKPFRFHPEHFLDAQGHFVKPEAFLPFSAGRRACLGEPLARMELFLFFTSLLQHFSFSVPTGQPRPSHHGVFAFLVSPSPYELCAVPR
smiles,measurement,setting,value
CC(=O)Nc1c(I)c(C(=O)N[C@H]2[C@@H](O)[C@H](O)[C@H](CO)O[C@@H]2O)c(I)c(N(C)C(C)=O)c1I,outcome,[1],inactive
CN1[C@@H](CC(=O)c2ccccc2)CCC[C@@H]1C[C@@H](O)c1ccccc1,Potency,[2],inactive
same,Potency,[3],inactive
CN(C)[C@H]1C(=O)C(C(=O)NCN2CCCC2)=C(O)[C@]2(O)C(=O)C3=C(O)c4c(O)cccc4[C@@](C)(O)[C@H]3C[C@@H]12,Potency,[4],8.91 µM (active)
COc1ccc(C[C@@H]2c3cc(OC)c(OC)cc3CC[N@+]2(C)CCC(=O)OCCCCCOC(=O)CC[N@@+]2(C)CCc3cc(OC)c(OC)cc3[C@H]2Cc2ccc(OC)c(OC)c2)cc1OC,Potency,[5],inactive
same,outcome,[1],inactive
C[C@@H](C(=O)O)c1ccc(C(=O)c2cccs2)cc1,outcome,[1],inactive
CO[C@H]1C[C@@H](O[C@@H]2[C@H](C)[C@H](O[C@@H]3O[C@@H](C)C[C@@H](N(C)C)[C@@H]3O)[C@H](C)C[C@]3(CO3)C(=O)[C@H](C)[C@H](O)[C@H](C)[C@H](C)OC(=O)[C@@H]2C)O[C@@H](C)[C@H]1O,Potency,[5],inactive
same,outcome,[1],inactive
C/C=C\C(=O)N(CC)c1ccccc1C,Potency,[6],inactive
same,Potency,[5],7.94 µM (active)
same,outcome,[1],inactive
CC1CC2C3CCC4=CC(=O)C=C[C@@]4(C)[C@]3(F)C(O)C[C@]2(C)[C@]1(O)C(=O)CO (stereo partly specified),Potency,[7],inactive
same,outcome,[8],inactive
CC(CCC(=O)O)C1CCC2C3C(O)C[C@@H]4CC(O)CC[C@@]4(C)C3CC[C@@]12C (stereo partly specified),Potency,[7],inactive
same,outcome,[8],inactive
CC(C)(O/N=C(\C(=O)N[C@@H]1C(=O)N2C(C(=O)[O-])=C(C[n+]3ccccc3)CS[C@@H]12)c1csc(N)n1)C(=O)O,outcome,[1],inactive
CO/N=C(/C(=O)NC1C(=O)N2C(C(=O)O)=C(CSc3nc(=O)c(O)nn3C)CSC12)c1csc(N)n1 (stereo unspecified),Potency,[7],inactive
same,outcome,[8],inactive
same,Potency,[4],1.78 µM (active) and 12.6 µM (active)
C=C1C2CC[C@@]3(C)C(c4ccoc4)OC(=O)C[C@@]13OC1CC(O)C(C)(C)C(CC(=O)OC)[C@@]12C (stereo partly specified),Potency,[6],12.6 µM (active) and 7.94 µM (active)
same,Potency,[5],inactive
same,Potency,[7],inactive
same,outcome,[8],inactive
C[C@@](N)(Cc1ccc(O)cc1)C(=O)O,Potency,[7],inactive
same,outcome,[8],inactive
N=c1ccn2c(n1)OC1C(O)C(CO)OC12 (stereo unspecified),Potency,[6],inactive
same,Potency,[7],inactive
same,outcome,[8],inactive
CCCCOc1ccc(CN2C(=O)C(=O)c3cc(Br)cc(C)c32)cc1OC,Potency,[9],10 µM (active)
same,Potency,[10],8.91 µM (active)
same,Potency,[11],inactive
COc1cccc(-c2nccc(NC3CCNCC3)n2)c1,Potency,[7],inactive
Nc1ccccc1C(=O)CC(N)C(=O)O (stereo unspecified),Potency,[7],inactive
same,outcome,[8],inactive
same,outcome,[12],inactive
O=c1c(O)c(-c2ccc(O)cc2)oc2ccccc12,Potency,[6],12.6 µM (active)
same,Potency,[5],inactive
same,Potency,[7],inactive
same,outcome,[8],inactive
CC1(C)Oc2ccc(C#N)cc2[C@H](N2CCCC2=O)[C@H]1O,Potency,[2],inactive
same,Potency,[3],inactive
same,outcome,[12],inactive
Cc1ccc(Cn2c(C)c3cnn(CC(=O)NCc4ccccc4)c(=O)c3c2C)cc1,Potency,[13],12 µM (active)
COc1c2ccoc2nc2c(OC)c(OC[C@H](O)C(C)(C)O)ccc12,Potency,[2],inactive
same,Potency,[5],inactive
same,Potency,[14],inactive
same,Potency,[3],inactive
C1CCN2C[C@H]3C[C@H](CN4CCCCC34)C2C1 (stereo partly specified),Potency,[7],inactive
CCOC(=O)c1ccc(NC(=O)CSc2nc3c([nH]c4ccccc43)c(=O)n2C)cc1,Potency,[13],3.01 µM (active)
CC1(C)S[C@@H]2[C@H](NC(=O)[C@H](C(=O)O)c3ccsc3)C(=O)N2[C@H]1C(=O)O,outcome,[1],inactive
